The whole screen tested about 16,000 compounds, of which about 2,600 (16%) were called active. Another 20% or so got no clear call; they are omitted. The call rests on the fitted dose curve; in most records, active means well fitted curve in the direction sought with a large enough effect; inconclusive means small, poorly fitted or top-dose-only effect, or effect the other way; inactive means no such curve, though single readings can be large or run the other way. Not all results are given here. Square brackets hold non-standard residues; d marks the D form. Peptide text beside a SMILES is read from it.
Each molecule was assayed against Cytochrome P450 2D6 (Homo sapiens) (UniProt P10635) (assay: Cytochrome panel assay with activity outcomes). Details: recombinant CYP, pro-luciferin dealkylation, luminescence, p450-cyp2d6; series mostly up to 57.1 µM.
Chain of Cytochrome P450 2D6 (Homo sapiens) (P10635 whole entry, looked up): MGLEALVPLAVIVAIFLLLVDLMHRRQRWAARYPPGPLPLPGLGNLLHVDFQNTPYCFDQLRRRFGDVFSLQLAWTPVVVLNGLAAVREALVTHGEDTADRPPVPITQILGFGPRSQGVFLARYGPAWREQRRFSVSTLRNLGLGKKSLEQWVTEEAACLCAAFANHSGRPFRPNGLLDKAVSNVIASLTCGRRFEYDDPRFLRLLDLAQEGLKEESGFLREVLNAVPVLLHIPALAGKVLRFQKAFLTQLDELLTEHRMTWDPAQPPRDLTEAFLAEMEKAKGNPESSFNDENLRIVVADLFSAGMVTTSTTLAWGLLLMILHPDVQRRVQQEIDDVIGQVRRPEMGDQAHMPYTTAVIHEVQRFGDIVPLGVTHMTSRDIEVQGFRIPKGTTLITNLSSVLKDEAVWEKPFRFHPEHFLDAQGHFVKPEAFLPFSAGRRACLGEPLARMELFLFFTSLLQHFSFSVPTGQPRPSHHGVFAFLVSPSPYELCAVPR
In the case of `COC(=O)C1=C(C)NC(C)=C([N+](=O)[O-])[C@H]1c1ccccc1C(F)(F)F`, the AC50 is reported as “inactive”.
With `N#Cc1c(-c2ccccc2)ccnc1Oc1ccccc1` the AC50 was “inactive”.
For `COc1cc(/C=C2/C(=N)N3C=CSC3=NC2=O)ccc1OCCCOc1c(C)cccc1C`, the AC50 was “inactive”.
With `COc1ccccc1-c1ccc2ncnc(N3CCOCC3)c2c1` the AC50 was “inactive”.
In the case of `COc1ccc(NC(=O)N2CC3(CCN(S(=O)(=O)c4ccccc4)CC3)C2)cc1`, the AC50 is reported as “inactive”.
With `Nc1nc(-c2ccc3ccccc3c2)cc(-c2cc(-c3ccc4ccccc4c3)nc(N)n2)n1` the activity, negative = inhibition was 1.49% [at 11.4 µM] (inactive).
In the case of `CCCc1nnc(SCC(=O)O)n1/N=C/c1ccc2c(c1)OCO2`, the AC50 is reported as “inactive”.
With `CC(=O)OCC(=O)[C@@]1(O)CC[C@@H]2[C@H]3CCC4=CC(=O)C=C[C@]4(C)[C@]3(F)[C@@H](O)C[C@@]21C` the activity, negative = inhibition was -1.72% [at 25.6 µM] (inactive).
For `CCC(=O)O[C@@]1(C(=O)SCF)[C@@H](C)C[C@H]2[C@@H]3C[C@@H](F)C4=CC(=O)C=C[C@@]4(C)[C@]3(F)[C@@H](O)C[C@]21C`, the AC50 was “inactive”.
`CCOc1ccccc1NC(=O)C1=C(C)NC(=O)NC1c1cccc(OC)c1OC` (configuration not stated) was tested, and the AC50 was “inactive”.
For `COCCn1c(=O)c(-c2ccccc2)nc2cnc(Nc3cccc(OC)c3)nc21`, the AC50 was “inactive”.
With `N#Cc1ccccc1/C=N/Nc1nc(-c2ccccc2)c2cc(Cl)ccc2n1` the AC50 was 178 nM (active).
`FC(F)(F)c1cc(C(F)(F)F)c2ccc(N/N=C/c3cccc(Cl)c3)nc2n1` was tested, and the AC50 was “inactive”.
With `Nc1nc(SCc2ccccc2)c2ncn(Cc3ccccc3)c2n1` the activity, negative = inhibition was 9.39% [at 11.4 µM] (inactive).
`CCOC(=O)CSc1nc(-c2ccccc2)nc2ccccc12` was tested, and the AC50 was “inactive”.
With `CC[C@H](C)C(=O)O[C@@H]1C[C@H](C)C=C2C=C[C@H](C)[C@@H](CC[C@H]3C[C@@H](O)CC(=O)O3)[C@H]21` the activity, negative = inhibition was -10.6% [at 25.6 µM] (inactive).
In the case of `c1ccc2c(NC3CC3)nc(-c3ccoc3)nc2c1`, the AC50 is reported as “inactive”.
`CC1(C)CCCN(C(=O)c2coc(=O)c(Br)c2)C1` was tested, and the AC50 was “inactive”.
For `Cc1occc1C(=O)NNC(=O)Cc1ccccc1`, the AC50 was “inactive”.
In the case of `CCCCn1nnnc1SCC(=O)N1CCCC1`, the AC50 is reported as “inactive”.
In the case of `O=C1Cc2c([nH]c3ccc(Br)cc23)-c2ccccc2N1`, the AC50 is reported as 398 nM (active).
With `CCOC(=O)c1cc2c(C(F)(F)F)cc(-c3ccccc3)nc2o1` the AC50 was “inactive”.
In the case of `CCn1c(SCC(=O)OC)nnc1C1CCCCC1`, the AC50 is reported as “inactive”.
For `NC(N)=NNC(=O)C(=O)O`, the activity, negative = inhibition was 7.44% [at 11.4 µM] (inactive).
`CCCCC#Cc1nc(N)c2ncn([C@@H]3O[C@@H](C(=O)NCC)[C@H](O)[C@@H]3O)c2n1` was tested, and the AC50 was “inactive”.
With `FC(F)(F)c1cc(-c2ccco2)nc(NCCc2ccccc2)n1` the AC50 was 5010 nM (active).
With `CC(C)(C)NC[C@@H](O)COc1ccccc1C1CCCC1` the AC50 was 2510 nM (active).
With `COC(=O)c1ccc(OCC2c3cc(OC)c(OC)cc3CCN2C(=O)C2CC2)cc1` (configuration not stated) the AC50 was “inactive”.
`CCS(=O)(=O)NCCc1cc2ccc(C)cc2[nH]c1=O` was tested, and the AC50 was “inactive”.
For `CN(C)CCCO[C@H]1[C@@H]2OC(C)(C)O[C@@H]2O[C@@H]1[C@H](O)CO`, the activity, negative = inhibition was 1.79% [at 25.6 µM] (inactive).
For `O=c1[nH]c(=O)n([C@@H]2C[C@H](O)[C@H](CO)O2)cc1I`, the AC50 was “inactive”.
For `NCC(=O)N[C@H](CO)C(=O)O` (H-Gly-[dS]-OH), the activity, negative = inhibition was 6.25% [at 11.4 µM] (inactive).
For `Nc1nc2c(nc(Br)n2[C@@H]2O[C@H]3COP(=O)(O)O[C@@H]3[C@H]2O)c(=O)[nH]1`, the AC50 was “inactive”.
In the case of `CCCCSC(=S)N(C)C1CCS(=O)(=O)C1` (configuration not stated), the AC50 is reported as “inactive”.
With `CC(=O)c1ccc(-n2nnnc2SCC(=O)Nc2cccc(NC(=O)c3ccco3)c2)cc1` the AC50 was “inactive”.
`O=C(CSc1nnc2sc3ccccc3n12)NCc1ccco1` was tested, and the AC50 was “inactive”.
With `Cn1ncc(Cl)c1C(=O)Nc1cccnc1` the AC50 was “inactive”.
For `CCOC(=O)N/N=C/c1ccc(C)o1`, the AC50 was “inactive”.
With `CCOC(=O)C(CC)(CC)C(=O)/C=C/c1ccc(Br)cc1` the AC50 was “inactive”.
In the case of `CO[C@@H]1COC(=O)[C@H](C)NC(=O)[C@@H](C)COC(=O)CCC[C@H]1C`, the activity, negative = inhibition is reported as 8.56% [at 11.4 µM] (inactive).
In the case of `O=C(CN1C(=O)C2C3C=CC(C3)C2C1=O)Nc1ccc2c(c1)OCCO2` (configuration not stated), the AC50 is reported as “inactive”.
For `CCCc1ccc(C2C3=C(CC(C)(C)CC3=O)NC3=C2C(=O)c2ccccc23)cc1` (configuration not stated), the AC50 was “inactive”.
For `COc1ccc(-c2nc3cnc(N4CCN(C)CC4)nc3n(Cc3cccs3)c2=O)cc1`, the AC50 was “inactive”.
`CCN(Cc1ccncc1)C(=O)[C@@H](CO)c1ccccc1` was tested, and the AC50 was “inactive”.
`CCOC(=O)c1cnc2cc(-c3ccc(C)cc3)nn2c1-c1ccccc1` was tested, and the AC50 was “inactive”.
In the case of `O=C(NCC1CCC(C(=O)O)CC1)OCc1ccccc1` (configuration not stated), the AC50 is reported as “inactive”.
In the case of `CC(C)c1cc(C(F)(F)F)nc(NNc2nc(C(C)C)cc(C(F)(F)F)n2)n1`, the AC50 is reported as 126 nM (active).
With `Cc1ccc(Oc2nn[nH]n2)cc1` the AC50 was “inactive”.
For `CCN(CC(=O)NCc1cccs1)S(=O)(=O)c1ccc(C(C)C)cc1`, the AC50 was 3550 nM (active).
With `Cc1cc(NC(=O)CCCC(=O)OCC(F)(F)C(F)F)cc(C)c1C(=O)O` the AC50 was “inactive”.
For `Cc1ccc(S(=O)(=O)/C(C#N)=C/c2c(N3CC(C)OC(C)C3)nc3ccccn3c2=O)cc1` (configuration not stated), the AC50 was “inactive”.
`CC(C)(C)NC(=O)NC(=O)CSc1nnc2ccccn12` was tested, and the AC50 was “inactive”.
In the case of `CCCC[C@H]1C(=O)N(c2ccccc2)N(c2ccc(O)cc2)C1=O`, the AC50 is reported as “inactive”.
For `CN(C)c1ccc(-c2cncnc2NCCc2cnc[nH]2)cc1`, the AC50 was 5010 nM (active).
For `Cc1ccc(S(=O)(=O)/C=C\C#N)cc1`, the AC50 was 15.8 nM (active).
For `CN(Cc1ccco1)c1nc(-c2ccccc2C(F)(F)F)nc2ccccc12`, the AC50 was 7940 nM (active).
`CCOC(=O)CSc1cc(=O)n(C)c2cc(Cl)ccc12` was tested, and the AC50 was “inactive”.
For `CN(C)c1ncc2nc(-c3ccccc3)c(=O)n(CCC#N)c2n1`, the AC50 was 1000 nM (active).
With `CNc1ccnc(-c2ccccc2CN(C)C)n1` the AC50 was 39.8 nM (active).
In the case of `CCOC(=O)CSc1cc(C(F)(F)F)nc(-c2ccccn2)n1`, the AC50 is reported as “inactive”.
With `CCC(C(=O)Nc1cccc(C(F)(F)F)c1)c1ccccc1` (configuration not stated) the AC50 was “inactive”.
With `Cc1ccc(-c2nnc(-c3ccc(NC(=O)c4cccs4)cc3)o2)cc1` the AC50 was “inactive”.

— PubChem BioAssay AID1851 (National Center for Advancing Translational Sciences (NCATS), 2009)
On the % scale 0 is the no-effect control and ±100 the full control effect.
